{
  "source": "PubChem BioAssay (NCI)",
  "note": "Where “and” joins values, the source holds several entries; their conditions need not be identical. Equal entries are not always repeated. About 83,000 compounds went through this panel and 20% of them were active in at least one assay; those are over-represented in the sample as a whole.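 Assay: single dose, 48 h. Readout: percent growth (0 = no net growth; negative = cell death). Active: <10.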 Unmarked numbers belong to inactive results. Calls of active or inactive are those of the source.",
  "data": [
    {"system": "UACC-257 melanoma", "assay": "NCI-60 one-dose screen, 48 h (100 = growth as untreated, 0 = no growth, -100 = all killed)", "settings": "10 µM unless noted", "values": [
      {"smiles": "Cc1c(C(C)(C)O)cn2ncnc(Oc3ccc(NC(=O)Nc4ccc(Cl)c(C(F)(F)F)c4)cc3)c12", "growth": "66.5%"},
      {"smiles": "Cc1ccc(C(=O)N(CCCN)[C@@H](c2nc3cc(Cl)ccc3c(=O)n2Cc2ccccc2)C(C)C)cc1", "growth": "-56.6% (active)"},
      {"smiles": "O=c1ccc2nc(-c3ccccn3)nn(-c3ccccc3)c-2c1", "growth": "60.3%"},
      {"smiles": "COc1ccc(-c2ccc(-c3ccc(C(=N)N)cn3)o2)cc1Cl", "growth": "77.1%"},
      {"smiles": "Cc1ccc(Nc2nc(-c3cc(O)c(C)c(C)c3O)cs2)cc1", "growth": "104%"},
      {"smiles": "COC(=O)/C=C1/SC(N2N=C(c3cccs3)CC2c2ccc(F)cc2)=NC1=O", "note": "(stereo not drawn)", "growth": "84.4%"},
      {"smiles": "COC(=O)c1[nH]nc(OC)c1C1(C(C#N)c2nc3ccccc3s2)CCCc2ccccc21", "note": "(stereo not drawn)", "growth": "101%"},
      {"smiles": "CCOC(=O)c1c(-c2ccc(C)cc2)c(C#N)c(=O)n(-c2cccc(C(F)(F)F)c2)c1N", "growth": "101%"},
      {"smiles": "COc1cc2nc3cc([N+](=O)[O-])ccc3c(NCCNCC(C)(C)O)c2cc1OC", "growth": "-61.8% (active)"},
      {"smiles": "Cc1ccc(C(=O)Nc2ccc(CN3CCN(C)CC3)c(C(F)(F)F)c2)cc1C#Cc1cnc(N)cc1C#N", "growth": "-23.6% (active)"},
      {"smiles": "OCCN1CCN(CC/C=C2\\c3ccccc3Sc3ccc(Cl)cc32)CC1", "growth": "-83.9% (active) and -94.1% (active)"},
      {"smiles": "CCCCCCNC(=O)Oc1ccc(/C(=C(/CC)Cc2ccccc2)c2ccc(OCCCN(C)C)cc2)cc1", "growth": "80.8%"},
      {"smiles": "O=c1cc(N/N=C/c2ccc(F)cc2)c2cc(Cl)ccc2[nH]1", "growth": "85.8%"},
      {"smiles": "O=C(Nc1ccccc1C(=O)N/N=C(\\c1ccccc1)c1ccccn1)c1ccccc1", "growth": "-10.4% (active)"},
      {"smiles": "FC(F)(F)Sc1ccc(/C=C/c2cc(/C=C/c3ccc(SC(F)(F)F)cc3)n(-c3ccccc3)n2)cc1", "growth": "86.4%"},
      {"smiles": "Cc1ccc(-c2nc3nc(-c4ccc(Cl)cc4)nc(N4CCCNCC4)c3o2)cc1", "growth": "103%"},
      {"smiles": "CN1CCN(c2ccc(/C=C/C(=O)c3ccc(O)cc3)cc2)CC1", "growth": "96.1%"},
      {"smiles": "COc1ccc(/C(C)=C(\\c2ccc(OCCN3CCOCC3)cc2)c2ccc(OC(=O)C3CCCCC3)cc2)cc1", "growth": "112%"},
      {"smiles": "CS(=O)(=O)Nc1cc(-c2ccc3ncnc(Nc4ccc(F)c(Cl)c4)c3c2)cnc1Cl", "growth": "4.62% (active)"},
      {"smiles": "CCOc1ccc(C(=O)Cc2ccccc2)cc1", "growth": "110% and 99.2%"},
      {"smiles": "CCCc1cc(C(N)=S)ccn1", "growth": "112%"},
      {"smiles": "COc1ccc(-c2ccc(-c3ccc(C(=N)N)cn3)s2)cc1Cl", "growth": "-60.8% (active)"},
      {"smiles": "Nc1nc(CSc2n[nH]c(N)n2)nc(Nc2ccccc2)n1", "growth": "107%"},
      {"smiles": "COC(=O)c1nc(-c2ccccc2)oc1S(=O)(=O)N(C)CCO", "growth": "63.8%"},
      {"smiles": "Nc1nc(Cl)nc2c1ncn2C1OC(CO)C(O)C1O", "note": "(stereo not drawn)", "growth": "99.1% and 85.9%"},
      {"smiles": "Cc1ccc(NC(=O)c2sc3nc(C)c(C(=O)c4ccccc4)cc3c2N)cc1", "growth": "94.9%"},
      {"smiles": "O=Nc1ccc(NO)c2ccccc12", "growth": "104% and 52.4%"},
      {"smiles": "N=C1/C(=C2\\NC3C=CC=CC3S2)C(c2ccc(Cl)cc2)C2C(=O)N(c3ccccc3)C(=S)N12", "note": "(stereo not drawn)", "growth": "107%"},
      {"smiles": "COc1cccc(C2C(C#N)=C(N)Oc3cc(OCCCCCC[P+](c4ccccc4)(c4ccccc4)c4ccccc4)ccc32)c1", "note": "(stereo not drawn)", "growth": "-21.5% (active)"},
      {"smiles": "C=C1CC[C@@H]2[C@](C)(COC(C)=O)[C@H](OC(C)=O)CC[C@@]2(C)[C@@H]1CC(Nc1ccc(S(=O)(=O)Nc2nccs2)cc1)C1=CCOC1=O", "note": "(stereo partly drawn)", "growth": "22.4%"},
      {"smiles": "CCNC(=O)Oc1ccc(/C(=C(/C)Cc2ccc(OC)cc2)c2ccc(OCCN(CC)CC)cc2)cc1", "growth": "-56.3% (active)"},
      {"smiles": "O=C1OCC2=C1C(c1cccc(C(F)(F)F)c1)c1cc3c(cc1N2CCO)CCC3", "note": "(stereo not drawn)", "growth": "67.8%"},
      {"smiles": "O=C(Nc1ccc2ccccc2c1)c1cc2ccccc2cc1O", "growth": "85.6%"},
      {"smiles": "CCOC(=O)c1nnn(Cc2cc(=O)oc3c2ccc2ccccc23)c1C", "growth": "94%"},
      {"smiles": "CCC(=O)Oc1cc(Cl)c(Cl)cc1Cl", "growth": "95.8%"},
      {"smiles": "COc1ccc(C(=O)c2ccc(OC)c(OC)c2OC)cc1", "growth": "48.6% and 61%"},
      {"smiles": "Cn1cc(-c2nonc2-c2cn(C)c3ccc(Br)cc23)c2ccccc21", "growth": "49.5%"},
      {"smiles": "CC(C)(C)c1cc(NC(=O)Nc2ccc(-c3cn4c(n3)sc3cc(OCCN5CCOCC5)ccc34)cc2)no1", "growth": "4.5% (active) and -6.8% (active)"}
    ]}
  ]
}
